# Measured values as given in paper PMC7862700, “An all-to-all approach to the identification of sequence-specific readers for epigenetic DNA modifications on cytosine”.
# Experiments:
# Assay in all cases: DAPPL (digital affinity profiling via proximity ligation, sequencing); 10 mM Tris-HCl pH 7.5, 50 mM NaCl, 1 mM DTT, 4% glycerol, room temperature, 30 min; GST-TFs on glutathione beads, 16-mer random dsDNA library, 0.1% formaldehyde crosslink after washing; high values mean tight binding
# FEV = target: T1, FEV (Homo sapiens, UniProt Q99581 1-238); details: protein: recombinant; tags: N-terminal GST; dsDNA, one strand shown
# T1 sequence: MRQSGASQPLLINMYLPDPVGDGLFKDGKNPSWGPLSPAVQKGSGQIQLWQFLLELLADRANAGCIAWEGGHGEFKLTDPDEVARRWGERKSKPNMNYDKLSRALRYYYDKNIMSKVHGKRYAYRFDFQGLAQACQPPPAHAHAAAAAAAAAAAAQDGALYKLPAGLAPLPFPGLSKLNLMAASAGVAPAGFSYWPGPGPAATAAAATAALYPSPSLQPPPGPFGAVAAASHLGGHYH
# In short: (§1)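 Binding signal is each hexamer's read frequency for a factor divided by its frequency in the tag-only sample. The factors were GST-fused human transcription factors from yeast, captured on glutathione beads, DNA-barcoded and pooled with that sample. Pools were incubated with 200 nmole of a random double-stranded 16-mer DNA library in Tris/NaCl/DTT/glycerol buffer at room temperature for 30 min, then washed, crosslinked with 0.1% formaldehyde, proximity-ligated with BsaI/T4 ligase (1 h, 37 °C), PCR-amplified and sequenced on an Illumina NextSeq500.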
# ETV5 = ETV5 (Homo sapiens, UniProt P41161 1-510); details: protein: recombinant; tags: N-terminal GST; dsDNA, one strand shown
# In short: as §1
# HSF1 = HSF1 (Homo sapiens, UniProt Q00613 1-529); details: protein: recombinant; tags: N-terminal GST; chain copies: 3; dsDNA, one strand shown
# In short: as §1
# SPIC = target: T2, SPIC (Homo sapiens, UniProt Q8N5J4 1-248); details: protein: recombinant; tags: N-terminal GST; dsDNA, one strand shown
# T2 sequence: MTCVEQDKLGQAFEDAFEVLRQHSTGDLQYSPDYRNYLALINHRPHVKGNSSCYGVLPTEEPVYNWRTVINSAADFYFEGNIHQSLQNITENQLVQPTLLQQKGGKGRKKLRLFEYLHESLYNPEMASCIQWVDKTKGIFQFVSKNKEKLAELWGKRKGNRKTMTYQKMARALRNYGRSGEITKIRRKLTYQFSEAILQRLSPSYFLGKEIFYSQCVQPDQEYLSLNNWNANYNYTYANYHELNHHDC
# In short: as §1
# ELF4 = ELF4 (Homo sapiens, UniProt Q99607 1-663); details: protein: recombinant; tags: N-terminal GST; dsDNA, one strand shown
# In short: as §1
# ELK4 = target: T3, ELK4 (Homo sapiens, UniProt P28324-2 1-405); details: protein: recombinant; tags: N-terminal GST; dsDNA, one strand shown
# T3 sequence: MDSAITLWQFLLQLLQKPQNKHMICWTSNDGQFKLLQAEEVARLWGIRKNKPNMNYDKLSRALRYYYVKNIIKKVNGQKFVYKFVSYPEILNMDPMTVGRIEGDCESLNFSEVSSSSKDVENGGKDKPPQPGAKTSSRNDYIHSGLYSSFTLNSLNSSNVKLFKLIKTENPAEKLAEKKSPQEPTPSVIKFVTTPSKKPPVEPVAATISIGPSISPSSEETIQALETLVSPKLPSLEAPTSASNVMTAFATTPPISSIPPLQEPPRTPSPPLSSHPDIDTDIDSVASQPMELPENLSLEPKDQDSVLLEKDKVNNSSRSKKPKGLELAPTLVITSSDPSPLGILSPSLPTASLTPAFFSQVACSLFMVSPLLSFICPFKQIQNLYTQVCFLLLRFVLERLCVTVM
# In short: as §1
# ETV2 = target: T4, ETV2 (Homo sapiens, UniProt O00321 1-342); details: protein: recombinant; tags: N-terminal GST; dsDNA, one strand shown
# T4 sequence: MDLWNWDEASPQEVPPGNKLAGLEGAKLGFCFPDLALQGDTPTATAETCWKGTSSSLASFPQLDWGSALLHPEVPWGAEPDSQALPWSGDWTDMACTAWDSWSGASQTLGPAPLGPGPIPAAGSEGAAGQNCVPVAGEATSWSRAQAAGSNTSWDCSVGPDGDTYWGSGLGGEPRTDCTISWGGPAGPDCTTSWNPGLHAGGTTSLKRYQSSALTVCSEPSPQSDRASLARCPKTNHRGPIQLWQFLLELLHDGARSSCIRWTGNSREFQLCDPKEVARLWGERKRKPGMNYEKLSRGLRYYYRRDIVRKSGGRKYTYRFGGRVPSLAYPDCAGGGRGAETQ
# In short: as §1
# ELF3 = target: T5, ELF3 (Homo sapiens, UniProt P78545 1-371); details: protein: recombinant; tags: N-terminal GST; dsDNA, one strand shown
# T5 sequence: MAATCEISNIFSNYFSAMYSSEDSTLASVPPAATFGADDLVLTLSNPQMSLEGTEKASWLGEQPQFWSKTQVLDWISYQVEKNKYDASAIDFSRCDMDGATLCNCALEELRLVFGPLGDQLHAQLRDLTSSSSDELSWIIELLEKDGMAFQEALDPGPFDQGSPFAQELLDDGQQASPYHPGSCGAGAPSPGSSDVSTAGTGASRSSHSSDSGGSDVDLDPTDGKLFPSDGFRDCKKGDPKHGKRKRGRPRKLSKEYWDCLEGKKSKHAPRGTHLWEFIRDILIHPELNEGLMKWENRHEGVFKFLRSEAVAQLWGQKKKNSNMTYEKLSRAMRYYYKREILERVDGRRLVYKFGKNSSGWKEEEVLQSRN
# In short: as §1
# CRX = CRX (Homo sapiens, UniProt O43186 1-299); details: protein: recombinant; tags: N-terminal GST; dsDNA, one strand shown
# In short: as §1
# ETV1 = ETV1 (Homo sapiens, UniProt P50549 1-477); details: protein: recombinant; tags: N-terminal GST; dsDNA, one strand shown
# In short: as §1
# ERF = target: T6, ERF (Homo sapiens, UniProt P50548 1-548); details: protein: recombinant; tags: N-terminal GST; dsDNA, one strand shown
# T6 sequence: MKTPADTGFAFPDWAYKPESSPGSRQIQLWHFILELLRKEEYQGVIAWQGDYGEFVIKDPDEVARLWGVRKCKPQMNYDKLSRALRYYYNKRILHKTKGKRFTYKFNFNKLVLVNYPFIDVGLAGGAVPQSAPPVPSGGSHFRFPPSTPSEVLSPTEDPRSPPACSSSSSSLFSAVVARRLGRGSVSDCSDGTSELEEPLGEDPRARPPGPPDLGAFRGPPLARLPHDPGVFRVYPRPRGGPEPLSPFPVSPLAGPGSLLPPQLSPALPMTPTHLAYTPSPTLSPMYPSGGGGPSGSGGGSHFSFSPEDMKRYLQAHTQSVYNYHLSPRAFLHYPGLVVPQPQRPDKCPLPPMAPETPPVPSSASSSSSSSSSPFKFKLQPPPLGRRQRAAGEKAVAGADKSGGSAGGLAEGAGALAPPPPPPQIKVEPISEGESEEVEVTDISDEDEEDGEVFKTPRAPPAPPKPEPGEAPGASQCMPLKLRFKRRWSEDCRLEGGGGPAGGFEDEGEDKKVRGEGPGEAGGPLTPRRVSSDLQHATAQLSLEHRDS
# In short: as §1
# ETV3L = target: T7, ETV3L (Homo sapiens, UniProt Q6ZN32 1-361); details: protein: recombinant; tags: N-terminal GST; dsDNA, one strand shown
# T7 sequence: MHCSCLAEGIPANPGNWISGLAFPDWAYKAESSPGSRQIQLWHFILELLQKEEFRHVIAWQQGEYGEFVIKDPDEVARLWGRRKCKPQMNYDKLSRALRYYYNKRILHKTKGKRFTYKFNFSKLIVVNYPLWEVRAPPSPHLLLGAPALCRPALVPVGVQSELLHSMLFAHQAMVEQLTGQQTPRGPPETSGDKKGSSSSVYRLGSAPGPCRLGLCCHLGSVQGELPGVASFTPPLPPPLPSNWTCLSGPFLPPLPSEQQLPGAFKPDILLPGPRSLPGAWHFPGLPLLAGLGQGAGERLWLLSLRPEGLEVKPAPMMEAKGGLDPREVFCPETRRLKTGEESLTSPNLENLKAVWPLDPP
# In short: as §1
# ETS2 = target: T8, ETS2 (Homo sapiens, UniProt P15036 1-469); details: protein: recombinant; tags: N-terminal GST; dsDNA, one strand shown
# T8 sequence: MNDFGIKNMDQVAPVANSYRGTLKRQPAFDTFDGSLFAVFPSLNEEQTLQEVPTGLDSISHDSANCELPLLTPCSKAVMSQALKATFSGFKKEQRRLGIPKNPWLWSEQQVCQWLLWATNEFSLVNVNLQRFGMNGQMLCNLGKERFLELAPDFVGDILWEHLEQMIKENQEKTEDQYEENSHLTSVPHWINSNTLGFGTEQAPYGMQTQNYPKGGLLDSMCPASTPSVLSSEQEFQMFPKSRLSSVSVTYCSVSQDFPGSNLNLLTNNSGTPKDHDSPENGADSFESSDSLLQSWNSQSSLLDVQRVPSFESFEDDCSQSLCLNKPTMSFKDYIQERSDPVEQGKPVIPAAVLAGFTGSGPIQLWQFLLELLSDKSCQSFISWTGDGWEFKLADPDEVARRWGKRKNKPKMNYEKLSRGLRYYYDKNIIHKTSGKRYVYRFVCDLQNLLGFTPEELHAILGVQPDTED
# In short: as §1
# SPDEF = target: T9, SPDEF (Homo sapiens, UniProt O95238 1-335); details: protein: recombinant; tags: N-terminal GST; dsDNA, one strand shown
# T9 sequence: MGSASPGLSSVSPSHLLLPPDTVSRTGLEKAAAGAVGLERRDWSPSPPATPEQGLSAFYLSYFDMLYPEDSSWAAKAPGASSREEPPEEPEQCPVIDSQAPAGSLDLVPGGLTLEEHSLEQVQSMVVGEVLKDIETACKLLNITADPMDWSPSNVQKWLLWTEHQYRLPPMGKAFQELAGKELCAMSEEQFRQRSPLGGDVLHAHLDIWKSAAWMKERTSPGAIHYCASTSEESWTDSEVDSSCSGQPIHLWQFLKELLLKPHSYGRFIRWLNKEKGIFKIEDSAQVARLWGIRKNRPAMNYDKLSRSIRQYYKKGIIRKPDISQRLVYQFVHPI
# In short: as §1
# ETV7 = target: T10, ETV7 (Homo sapiens, UniProt Q9Y603 1-341); details: protein: recombinant; tags: N-terminal GST; dsDNA, one strand shown
# T10 sequence: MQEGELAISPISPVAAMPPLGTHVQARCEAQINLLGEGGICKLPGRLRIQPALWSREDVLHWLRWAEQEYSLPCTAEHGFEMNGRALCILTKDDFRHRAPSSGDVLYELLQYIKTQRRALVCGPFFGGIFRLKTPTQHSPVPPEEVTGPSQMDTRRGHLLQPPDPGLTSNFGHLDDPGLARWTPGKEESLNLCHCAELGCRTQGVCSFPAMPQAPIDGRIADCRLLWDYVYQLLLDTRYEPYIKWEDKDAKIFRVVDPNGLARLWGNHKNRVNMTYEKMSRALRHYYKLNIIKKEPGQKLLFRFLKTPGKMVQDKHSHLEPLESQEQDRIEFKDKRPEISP
# In short: as §1
# ELF5 = target: T11, ELF5 (Homo sapiens, UniProt Q9UKW6-2 1-255); details: protein: recombinant; tags: N-terminal GST; dsDNA, one strand shown
# T11 sequence: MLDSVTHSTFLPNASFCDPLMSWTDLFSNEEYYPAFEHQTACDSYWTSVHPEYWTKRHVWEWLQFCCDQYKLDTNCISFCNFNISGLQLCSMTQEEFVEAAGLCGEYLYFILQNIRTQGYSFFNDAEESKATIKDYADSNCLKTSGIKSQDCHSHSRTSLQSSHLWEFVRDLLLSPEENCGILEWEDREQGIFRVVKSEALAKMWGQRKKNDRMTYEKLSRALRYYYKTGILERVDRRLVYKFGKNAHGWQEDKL
# In short: as §1
# ETV3 = target: T12, ETV3 (Homo sapiens, UniProt P41162-2 1-143); details: protein: recombinant; tags: N-terminal GST; dsDNA, one strand shown
# T12 sequence: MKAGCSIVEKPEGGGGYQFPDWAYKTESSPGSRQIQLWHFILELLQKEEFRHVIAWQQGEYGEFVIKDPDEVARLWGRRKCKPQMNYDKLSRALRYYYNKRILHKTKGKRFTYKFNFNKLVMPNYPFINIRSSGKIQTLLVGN
# In short: as §1
# ETV6 = ETV6 (Homo sapiens, UniProt P41212 1-452); details: protein: recombinant; tags: N-terminal GST; dsDNA, one strand shown
# In short: as §1
# Chain of CRX (O43186 whole entry): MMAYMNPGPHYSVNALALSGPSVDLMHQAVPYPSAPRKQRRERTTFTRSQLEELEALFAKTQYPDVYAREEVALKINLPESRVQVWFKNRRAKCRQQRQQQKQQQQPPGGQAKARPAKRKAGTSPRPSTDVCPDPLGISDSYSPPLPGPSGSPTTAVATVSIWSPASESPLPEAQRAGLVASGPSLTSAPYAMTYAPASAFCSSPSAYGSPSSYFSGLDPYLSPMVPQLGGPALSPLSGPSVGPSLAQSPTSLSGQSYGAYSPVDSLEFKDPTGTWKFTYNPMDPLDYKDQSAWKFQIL
# Chain of ELF4 (Q99607 whole entry): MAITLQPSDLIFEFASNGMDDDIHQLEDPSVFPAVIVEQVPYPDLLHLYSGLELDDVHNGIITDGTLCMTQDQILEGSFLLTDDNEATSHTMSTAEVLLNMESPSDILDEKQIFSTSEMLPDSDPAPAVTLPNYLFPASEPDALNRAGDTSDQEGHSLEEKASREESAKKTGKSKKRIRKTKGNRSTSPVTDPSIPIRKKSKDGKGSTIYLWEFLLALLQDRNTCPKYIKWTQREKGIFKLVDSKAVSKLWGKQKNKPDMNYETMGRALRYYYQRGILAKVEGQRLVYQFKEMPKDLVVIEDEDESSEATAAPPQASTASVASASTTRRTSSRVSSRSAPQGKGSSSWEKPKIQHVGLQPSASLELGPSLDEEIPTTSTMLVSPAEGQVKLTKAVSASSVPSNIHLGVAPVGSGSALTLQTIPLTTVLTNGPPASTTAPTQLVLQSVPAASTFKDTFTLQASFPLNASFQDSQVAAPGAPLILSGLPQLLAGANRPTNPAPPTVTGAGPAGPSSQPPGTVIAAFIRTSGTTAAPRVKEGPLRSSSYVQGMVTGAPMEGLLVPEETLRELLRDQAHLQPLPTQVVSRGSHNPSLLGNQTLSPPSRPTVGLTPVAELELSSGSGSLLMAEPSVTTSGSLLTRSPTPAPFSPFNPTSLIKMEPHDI
# Chain of HSF1 (Q00613 whole entry): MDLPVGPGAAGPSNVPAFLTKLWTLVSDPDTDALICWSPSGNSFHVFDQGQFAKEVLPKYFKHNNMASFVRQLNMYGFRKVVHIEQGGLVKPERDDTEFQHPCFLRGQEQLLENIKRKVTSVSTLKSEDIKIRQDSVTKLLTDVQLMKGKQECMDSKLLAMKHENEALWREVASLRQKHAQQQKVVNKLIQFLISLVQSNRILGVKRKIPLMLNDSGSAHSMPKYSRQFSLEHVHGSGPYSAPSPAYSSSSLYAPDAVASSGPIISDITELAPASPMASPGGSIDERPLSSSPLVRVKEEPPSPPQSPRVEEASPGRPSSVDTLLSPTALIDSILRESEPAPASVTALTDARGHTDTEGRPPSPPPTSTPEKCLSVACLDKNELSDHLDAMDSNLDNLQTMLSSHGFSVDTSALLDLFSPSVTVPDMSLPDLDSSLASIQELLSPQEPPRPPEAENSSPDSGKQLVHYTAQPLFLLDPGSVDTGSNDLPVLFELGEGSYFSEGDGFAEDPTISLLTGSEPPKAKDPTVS
# Chain of ETV1 (P50549 whole entry): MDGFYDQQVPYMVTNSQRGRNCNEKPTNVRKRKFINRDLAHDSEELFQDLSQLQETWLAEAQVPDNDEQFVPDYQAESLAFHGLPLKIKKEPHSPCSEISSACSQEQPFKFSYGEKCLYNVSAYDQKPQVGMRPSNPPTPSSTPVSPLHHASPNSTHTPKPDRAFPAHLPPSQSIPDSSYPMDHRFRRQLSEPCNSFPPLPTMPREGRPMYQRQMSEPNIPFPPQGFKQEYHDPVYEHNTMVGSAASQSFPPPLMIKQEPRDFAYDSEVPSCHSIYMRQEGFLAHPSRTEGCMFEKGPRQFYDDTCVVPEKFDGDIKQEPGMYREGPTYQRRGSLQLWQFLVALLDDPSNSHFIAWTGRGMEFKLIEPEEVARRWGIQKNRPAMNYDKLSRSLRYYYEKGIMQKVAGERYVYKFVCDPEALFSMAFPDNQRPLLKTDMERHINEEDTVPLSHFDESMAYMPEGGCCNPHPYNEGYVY
# Chain of ETV6 (P41212 whole entry): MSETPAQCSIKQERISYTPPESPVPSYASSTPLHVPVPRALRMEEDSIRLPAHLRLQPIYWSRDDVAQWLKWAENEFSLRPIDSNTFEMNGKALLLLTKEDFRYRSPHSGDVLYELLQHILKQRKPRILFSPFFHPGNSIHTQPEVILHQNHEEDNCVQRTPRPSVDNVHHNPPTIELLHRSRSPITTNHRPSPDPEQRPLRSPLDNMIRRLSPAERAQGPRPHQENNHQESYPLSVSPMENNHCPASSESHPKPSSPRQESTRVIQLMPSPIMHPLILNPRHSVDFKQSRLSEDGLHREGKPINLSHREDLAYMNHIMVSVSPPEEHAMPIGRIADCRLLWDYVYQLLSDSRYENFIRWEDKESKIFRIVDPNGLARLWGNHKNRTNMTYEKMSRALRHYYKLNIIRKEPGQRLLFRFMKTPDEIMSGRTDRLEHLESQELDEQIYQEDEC
# Chain of ETV5 (P41161 whole entry): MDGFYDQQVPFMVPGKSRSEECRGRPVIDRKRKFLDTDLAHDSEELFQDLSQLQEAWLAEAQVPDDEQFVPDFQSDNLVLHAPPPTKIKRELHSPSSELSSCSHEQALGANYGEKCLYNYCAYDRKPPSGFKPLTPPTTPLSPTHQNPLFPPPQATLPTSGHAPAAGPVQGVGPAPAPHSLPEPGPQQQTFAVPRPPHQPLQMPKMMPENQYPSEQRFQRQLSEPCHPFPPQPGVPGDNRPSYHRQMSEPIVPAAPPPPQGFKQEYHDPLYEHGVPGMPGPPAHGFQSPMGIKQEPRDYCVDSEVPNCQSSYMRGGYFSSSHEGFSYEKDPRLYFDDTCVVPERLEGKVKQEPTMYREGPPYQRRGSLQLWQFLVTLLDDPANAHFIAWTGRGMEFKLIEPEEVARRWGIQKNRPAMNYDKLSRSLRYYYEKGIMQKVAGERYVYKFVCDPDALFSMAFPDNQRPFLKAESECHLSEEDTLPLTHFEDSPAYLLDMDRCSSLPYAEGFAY
sequence,measurement,setting,value
CTTCGG,binding signal,FEV,"1.51 fold enrichment (6-mer frequency, TF over GST control)"
same,binding signal,ETV5,"1.54 fold enrichment (6-mer frequency, TF over GST control)"
same,binding signal,HSF1,"1.77 fold enrichment (6-mer frequency, TF over GST control)"
same,binding signal,SPIC,"1.48 fold enrichment (6-mer frequency, TF over GST control)"
same,binding signal,ELF4,"1.5 fold enrichment (6-mer frequency, TF over GST control)"
same,binding signal,ELK4,"1.52 fold enrichment (6-mer frequency, TF over GST control)"
same,binding signal,ETV2,"1.52 fold enrichment (6-mer frequency, TF over GST control)"
same,binding signal,ELF3,"1.39 fold enrichment (6-mer frequency, TF over GST control)"
same,binding signal,CRX,"1.52 fold enrichment (6-mer frequency, TF over GST control)"
same,binding signal,ETV1,"1.72 fold enrichment (6-mer frequency, TF over GST control)"
same,binding signal,ERF,"1.68 fold enrichment (6-mer frequency, TF over GST control)"
same,binding signal,ETV3L,"1.42 fold enrichment (6-mer frequency, TF over GST control)"
same,binding signal,ETS2,"1.48 fold enrichment (6-mer frequency, TF over GST control)"
same,binding signal,SPDEF,"1.36 fold enrichment (6-mer frequency, TF over GST control)"
same,binding signal,ETV7,"1.39 fold enrichment (6-mer frequency, TF over GST control)"
same,binding signal,ELF5,"1.41 fold enrichment (6-mer frequency, TF over GST control)"
same,binding signal,ETV3,"1.55 fold enrichment (6-mer frequency, TF over GST control)"
same,binding signal,ETV6,"1.27 fold enrichment (6-mer frequency, TF over GST control)"
